Compound activity as filed in PubChem.
Sampled rows, rich in hits. Any-hit rate of the full collection: about 7.3%.
RORgamma inh = inhibitors of mouse ROR gamma transcriptional activity; Drosophila S2 Gal4-RORgamma UAS-luciferase reporter, 20 h; hit rate 5.4% among 310,000; Potency, µM (titrated, usually from 53.6 µM), for inactives: at the top dose activity change, negative = inhibition, most hits filed as inhibitors; note: nearly all actives have a fitted effect of over 60% in size
Target sequence (P51450 whole entry, looked up, the tested form may be a part): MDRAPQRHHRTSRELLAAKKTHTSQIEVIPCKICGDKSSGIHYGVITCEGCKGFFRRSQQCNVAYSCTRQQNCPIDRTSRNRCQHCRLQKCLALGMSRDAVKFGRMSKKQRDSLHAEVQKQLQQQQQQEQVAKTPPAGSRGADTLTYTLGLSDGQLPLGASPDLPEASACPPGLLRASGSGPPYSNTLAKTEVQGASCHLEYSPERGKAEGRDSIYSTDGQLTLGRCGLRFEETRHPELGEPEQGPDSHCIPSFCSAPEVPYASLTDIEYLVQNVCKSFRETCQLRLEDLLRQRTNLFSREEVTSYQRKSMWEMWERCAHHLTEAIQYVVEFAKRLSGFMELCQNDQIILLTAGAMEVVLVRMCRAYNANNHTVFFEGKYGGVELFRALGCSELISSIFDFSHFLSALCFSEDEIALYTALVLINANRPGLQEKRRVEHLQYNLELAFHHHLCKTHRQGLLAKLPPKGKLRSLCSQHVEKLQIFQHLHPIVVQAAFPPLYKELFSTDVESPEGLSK
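Stably transfected Drosophila Schneider cells are the test system, with ROR gamma fused to Gal4 and luciferase under UAS control; luminescence is read after 20 hr of 700 uM copper sulfate induction at ambient temperature.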
Tau ThT inhib = tau fibrillization inhibition (ThT binding); P10636; recombinant tau K18 P301L, heparin-induced fibrillization, ThT fluorescence; Potency, µM (top dose mostly 57.4 µM), inactives show at the top dose activity, negative = inhibition, usual class: inhibitors; hit rate 2.1% among 270,000; AID 1460; note: nearly all actives have a fitted effect of over 55% in size
Target sequence (P10636 561-689 P618L limits assumed): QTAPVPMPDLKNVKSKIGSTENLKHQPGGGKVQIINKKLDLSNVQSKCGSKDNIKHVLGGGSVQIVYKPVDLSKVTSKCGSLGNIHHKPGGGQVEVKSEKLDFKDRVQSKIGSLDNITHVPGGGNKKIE
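ThT emission at 510 nm, taken 1 hr after adding 30 uM dye, quantifies aggregates formed when 20 uM heparin acts on human tau K18 P301L for 6 hr at 37 C.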
Gal4-VP16 FLuc = Gal4-VP16 reporter inhibition counter-screen. hit rate 3.5% among 310,000. Potency, µM (titrated, usually from 53.6 µM), for inactives: at the highest dose activity, negative = inhibition, usual class: inhibitors. Drosophila S2 Gal4-VP16 UAS-luciferase, luminescence, 20 h. AID 2546;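 note: Gal4-VP16 expression switched on by copper sulfate through the metallothionein promoter; nearly all actives have a fitted effect of over 50% in size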
Tau fluor cs = counter-screen for tau fibril formation inhibitors; tau K18 P301L Alexa594 fluorescence, heparin fibrillization; Potency, µM (highest dose often 57.7 µM), for inactives: at the highest dose activity change, negative = decrease; hit rate 0.93% among 280,000; note: nearly all actives have a fitted effect of over 55% in size
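Human tau K18 P301L (15 uM unlabeled, 0.24 uM Alexa 594-labeled) in 100 mM sodium acetate pH 7 with 20 uM heparin, 6 hr at 37 C. ThT 30 uM added, 1 hr ambient; Alexa 594 FP and total fluorescence read at 555/632 nm.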
Tau fibril FP = inhibitors of human tau fibril formation; P10636; hit rate 0.39% among 280,000; Potency, µM (series often up to 57.7 µM), for the others: at the highest dose activity, negative = inhibition, usual class: inhibitors; AID 1468; K18 P301L tau heparin fibrillization, Alexa594 FP, 6 h; note: nearly all actives have a fitted effect of over 55% in size
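Read-out: fluorescence polarization of Alexa 594-labeled tau (0.24 uM), 555 nm excitation, 632 nm emission. Mixtures held 15 uM unlabeled K18 P301L, compound and 20 uM heparin, pH 7 acetate buffer, incubated 6 hr at 37 C.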
* hit, by the source's call; ? = inconclusive; . = no result shown; [ ] = dose if it differs, or a comment. Calls come from the whole dose curve; as a rule, active = well fitted curve in the direction sought with a large enough effect; inconclusive = small, poorly fitted or top-dose-only effect, or another doubt; inactive = no such curve, though single readings can be large; an effect the other way counts as inactive or inconclusive. % is set by controls: 0 for no effect and ±100 for the full control effect; potency is the fitted concentration of half-maximal effect.

SMILES | RORgamma inh | Tau ThT inhib | Gal4-VP16 FLuc | Tau fluor cs | Tau fibril FP
O=C(N/N=C/c1cccnc1)c1cc(-c2ccccc2)nc2ccccc12 | 0% | . | 0% | . | .
O=C(NC(=S)Nc1ccccn1)c1cncc(Br)c1 | 7.9µM* | -9% | 7.9µM* | -2% | -4%
CCOc1cc(NC(=S)NCC2CCCO2)c(OCC)cc1NC(=O)c1ccc(OC)cc1 (centres undefined) | 11µM* | -13% | 10µM* | -27% | ?
Cc1ccc(C(=O)NC(=S)Nc2cccc3c(C)cc(C)nc23)cc1 | 1µM* | -14% | 4.5µM* | -11% | -10%
CCCCOc1ccc(N=Cc2cccs2)cc1 | 7% | -15% | -1% | -18% | -3%
O=c1c2ccccc2[nH]c(=S)n1CCCN1CCN(c2ccccc2F)CC1 | 3.5µM* | . | 8.9µM* | . | .
S=C(Nc1ccccc1Cl)N1CCCC1 | 1% | 2% | -25% | 6% | 14%
CCCCN1CN(Cc2ccccc2)CNC1=S | 4.5µM* | -2% | 5µM* | 0% | 2%
Cc1cc(N2CCCC2=O)cc(C)c1S(=O)(=O)NCCOc1ccc(C(C)(C)C)cc1 | ? | -16% | 3.2µM* | -7% | 11%
Cc1ccc(-c2ccc(/C=N\NC(=O)C3C(=O)NCC3c3ccccc3)o2)cc1Cl (centres undefined) | ? | -11% | 20µM* | -28% | 3%
O=C(Nc1ccc(Cl)c(Cl)c1)OCc1cccnc1 | ? | 18% | 1% | ? | 14µM*
CC(C)OCCCNC(=O)CN1C(=O)COc2ccc(S(=O)(=O)N3CCOCC3)cc21 | . | -7% | . | -6% | -6%
CCCCCC(C)N (centres undefined) | 0% | -6% | 5% | -12% | -6%
CCOC(=O)c1cc(C)nc(Sc2ccc(C)cc2)c1C#N | 6% | -11% | -3% | -20% | -3%
COc1ccc(NC(=O)c2cc(S(=O)(=O)Nc3ccc(OC)cc3)cs2)cc1 | 1% | -16% | 11µM* | 13µM*[quencher] | ?
Nc1c(-c2nc(-c3ccncc3)no2)nnn1CC(=O)Nc1ccccc1 | . | 4% | . | -3% | -2%
N#Cc1c(-n2ncnc2-c2cccc(Cl)c2)sc2c1CCCCC2 | . | ? | . | -12% | 1%
CCOc1ccc(S(=O)(=O)N2CCN(c3cccc(C(F)(F)F)c3)CC2)cc1OCC | . | -7% | . | -29% | -15%
Cc1csc(NC(=O)CSc2nc(C(C)C)nc3ccccc23)n1 | 32% | . | -3% | . | .
NC(=O)CN1C(=O)C(=O)N(Cc2cccc(C(F)(F)F)c2)C1=O | -3% | . | -5% | . | .
Cc1cccc(CC2S/C(=N/N=C/c3ccco3)NC2=O)c1 (centres undefined) | 0.89µM* | -13% | 5.6µM* | -14% | -9%
Cc1cccc(NC(=S)NC(=O)CCc2ccccc2)c1 | 10µM* | ? | ? | -27% | -13%
Fc1ccc(NC(=S)N/N=C/c2ccc(F)c(F)c2)cc1 | 0.71µM* | 0% | 3.2µM* | -7% | 1%
COc1ccc(OCC(=O)Nc2cc3oc4ccccc4c3cc2OC)cc1 | -19% | -12% | -6% | -3% | -1%
Cc1nc(N2CCCC2)c2c(C(=O)Nc3cccc(C)c3C)c(C)oc2n1 | . | -7% | . | -6% | -4%
SMILES | RORgamma inh | Tau ThT inhib | Gal4-VP16 FLuc | Tau fluor cs | Tau fibril FP
CCn1c(NC(C)=O)nc2ccccc21 | ? | 0% | ? | 6% | 9%
COc1ccccc1N1CCN(C(=S)NC(=O)/C=C/c2ccccc2)CC1 | 0.89µM* | -6% | 7.1µM* | -9% | 0%
COc1cc(C2CC(=O)Nc3cc4c(cc32)OCCO4)cc(OC)c1O (centres undefined) | . | -7% | . | -8% | 0%
Cc1cc(C)c2[nH]c(O)c(N=NC(=S)NCC3CCCO3)c2c1 (centres undefined) | 5µM* | ? | 7.1µM* | -5% | 4%
CCCCN1CC(=O)N2[C@H](c3ccc(Cl)cc3)[C@@H]3C(=O)N(CC)C(=O)[C@@H]3[C@]2(Cc2ccccc2)C1=O | 35% | . | 4% | . | .
O=[N+]([O-])c1ccc(N=Nc2ncc[nH]2)cc1 | 7.1µM* | . | 6.3µM* | . | .
Cc1cccc(OCCn2c(NC(=O)c3ccco3)nc3ccccc32)c1 | 1.4µM* | ? | 2µM* | -12% | -4%
CCOC(=O)c1cnc(-n2[nH]c(C)cc2=O)[nH]c1=O | 16% | ? | 1% | -9% | -3%
COC(=O)C/C=C\[C@@H](C)[C@@H](/C=N\OC[C@@H](O)[C@H]1O[C@H]2OC(C)(C)O[C@H]2[C@@H]1O)NS(=O)(=O)c1ccc(C)cc1 | -8%[10 µM] | -2%[11.5 µM] | 8%[10 µM] | -8%[11.6 µM] | -5%[11.6 µM]
Cc1ccc(-n2nnc3c(sc4nc(C)c(C)cc43)c2=O)cc1Cl | . | 1% | . | -4% | -11%
Nc1ccc(S(=O)(=O)NCc2ccccc2)cc1 | 23% | . | -1% | . | .
O=C(CN1CCN(S(=O)(=O)c2ccccc2)CC1)Nc1ccc([N+](=O)[O-])cc1 | 43% | -1% | -22% | -7% | 6%
Cc1cc(C)c2oc(C(=O)Nc3ccc(S(=O)(=O)Nc4ncccn4)cc3)cc(=O)c2c1 | . | -13% | . | -4% | 1%
Cc1cccc(NC(=S)N2CCN(c3cc(C)ccc3C)CC2)c1 | 4µM* | -2% | 5.6µM* | -12% | -2%
COc1ccc(-c2c(C)[nH]n3c(=O)c(Cc4ccccc4)c(C)nc23)cc1OC | 3.5µM* | -6% | ? | -4% | -5%
CCNC(=O)CC1S/C(=N/N=C(\C)c2ccccc2)NC1=O (centres undefined) | -2% | -4% | -11%[10 µM] | -2% | -2%
O=C(NNc1nc2c(F)cc(F)cc2s1)C1=COCCO1 | 8.9µM* | 3% | -27% | 3% | 1%
COc1cccc(NC(=S)N2CCN(c3ccccn3)CC2)c1 | ? | -11% | -5% | -9% | -2%
O=C(Nc1nnc(CSCc2ccccc2F)s1)c1cccc([N+](=O)[O-])c1 | 4.5µM* | -12% | 5µM* | -26% | 6%
Cc1ccc(C(=O)NC(=S)Nc2c(C)ccc3nsnc23)cc1 | 10µM* | -17% | ? | -9% | -6%
COc1ccc(Cl)c(Cn2c(NCc3ccco3)nc3c2c(=O)n(C)c(=O)n3C)c1 | -43% | ? | 0.0089µM* | -17% | -3%
CCc1cc(=O)oc2cc3occ(-c4ccc(OC)c(F)c4)c3cc12 | ? | -8% | 13µM* | -17% | -18%
COc1ccc(/C=C/C=C2\NC(=S)NC2=O)cc1 | -31% | 2µM* | -25% | -11% | 11%
Cc1sc(NC(=O)CSC2=NCCS2)nc1-c1ccccc1 | -25% | ? | -3% | ? | -1%
COC(=O)C1[C@@H](OC)C(OC(=O)COc2ccc(OC)cc2)C[C@@H]2CN3CCc4c([nH]c5cc(OC)ccc45)[C@H]3C[C@H]12 (some centres undefined) | 12% | . | -7% | . | .
SMILES | RORgamma inh | Tau ThT inhib | Gal4-VP16 FLuc | Tau fluor cs | Tau fibril FP
Cc1ccc(NC(CNS(=O)(=O)c2ccc(Cl)cc2)c2ccccc2)cc1 (centres undefined) | ? | 1% | -25% | 4.5µM*[quencher] | 7%
Cc1sc(NC(=O)/C=C/c2ccco2)c(C(=O)OC(C)C)c1C | ? | -12% | 16µM* | -15% | ?
CC(=O)NC(CC(=O)N(C)Cc1cccc(Cl)c1Cl)c1ccccc1 (centres undefined) | -18% | -11% | -16%[10 µM] | -3% | 1%
COc1ccc(/C=N/Nc2nncc3ccccc23)cc1 | -15% | ? | -9% | -29% | 5%
Cc1cc(C)c(OCCCn2ccnc2)c(C)c1 | 13µM* | . | ? | . | .
O=C(Oc1c(CN2CCOCC2)cc(Cl)c2cccnc12)c1ccc(F)cc1 | -5% | 7% | -15% | 5% | 3%
